# Screen size: about 48,000 compounds; about 13,000 (27%) showed an effect of 50% or more. The list shows a part of the results.
# Test system: Wolbachia pipientis
# Assay: Anti-Wolbachia Cell-Based Screen
# Type: functional
# Parameters: scale not given: in the data most compounds retested in dose-response had high values
# Conditions: 5 µM
row,Compound,Percent Effect [%]
1,O=C(c1cscn1)N1CC[C@@H]2[C@@H]1CCN2c1ccccn1,-2.894
2,CC(=O)c1cc(CC(=O)N2CCN(S(=O)(=O)c3ccccc3)CC2)cs1,-20.85
3,CN(C)CC1(O)CCCN(C(=O)c2cnc(-c3ccccn3)nc2)C1 (stereo unspecified),7.408
4,Cn1cc(CN2CCC(F)(F)C3(CCN(c4ncccn4)C3)C2)cn1.O=C(O)C(F)(F)F.O=C(O)C(F)(F)F (stereo unspecified),111.9
5,CC(=O)NS(=O)(=O)c1ccc2c(c1)N(C)CCC2,-0.0475
6,O=C(O)C1(n2ccnc2)CCN(Cc2ccc3occc3c2)CC1,-4.381
7,O=C(Cc1ccc(F)c(F)c1)NC1COc2ccccc2C1=O (stereo unspecified),-17.04
8,CC/C=C(/C)C(=O)N1CSCC1C(=O)NC1=NCCS1 (stereo unspecified),-1.356
9,O=C(c1coc(COc2ccccc2F)n1)N1CCC[C@H]1CO,111.3
10,COc1ccc(CCC(=O)Nc2cccnc2N2CCCC2)cc1Br,3.443
11,CS(=O)(=O)NC[C@H]1OC[C@@H](NC2CCC(F)(F)CC2)[C@@H]1O,-4.949
12,CC(C)(C)N1CC(C(=O)N2CCN(CCn3cncn3)CC2)CC1=O (stereo unspecified),-32.16
13,O=C1CC2(CCN(CCCF)CC2)CN1Cc1cc(F)cc(F)c1,93.67
14,CCC[C@H]1CN(c2nc(CO)cs2)C[C@@H]1NC(=O)C1(COC)CC1,96.14
15,Cc1oc(-c2ccoc2)nc1CN1CCC[C@H]1CO,2.013
16,CC(C)c1nc(C2CCCN(C(=O)c3ccc4nccn4c3)C2)no1 (stereo unspecified),-6.875
17,COCc1ncn2c1CN(C(=O)c1ccco1)CC2,113.2
18,O=C(C1CC1)N1C[C@H]2CNC[C@@]2(C(=O)NCCCc2ccccc2)C1,-23.56
19,CCN(CC(C)C#N)C(=O)c1cccc(COc2ccc(C)nc2)c1 (stereo unspecified),11.78
20,CCN1CCOC(CNCc2ccccn2)C1 (stereo unspecified),1.335
21,CC(C)Cc1cc(C(=O)NCC(c2ccc(F)cc2)N(C)C)n(C)n1 (stereo unspecified),-14.68
22,CC(C)NC(=O)Cn1cc(-c2ccccc2)cn1,1.398
23,CCn1c(C)nnc1CN(C)C1CCN(CCS(=O)(=O)CC)C1 (stereo unspecified),144.9
24,CN(Cc1nc(COc2ccccc2)no1)CC1Cc2ccccc2O1 (stereo unspecified),-1.217

row,Compound,Percent Effect [%]
1,COCCN1CCC(c2nc3c([nH]2)CC(C)(C)CNC3=O)C1 (stereo unspecified),-9.937
2,CN(Cc1ccco1)C(=O)CN1C(=O)c2cc(Cl)c(Cl)cc2C1=O,81.66
3,CN1C(=O)CC(c2ccccc2)C12CCN(C(=O)c1ccc[nH]1)CC2 (stereo unspecified),-3.808
4,O=C(O)[C@@H]1CN(Cc2ccc3nsnc3c2)C[C@H]1c1cccnc1,-24.04
5,CC(C)[C@H](NC(=O)NC1CCS(=O)(=O)C1)C(=O)NCc1cccnc1 (stereo partly specified),1.711
6,CCc1ccc(-c2ncc3c(n2)N(C)CCN(CCN(C)C)C3=O)cc1,95.82
7,Cc1nc(C)n(CCCNc2ncnc3onc(C)c23)n1,1.931
8,Cc1cnn(C2CN(Cc3nc(C(C)(C)C)no3)C2)c1,-1.752
9,O=C(c1ccc(=O)[nH]n1)N1CCCC(O)(CN2CCC(F)(F)CC2)CC1 (stereo unspecified),110.9
10,O=C(Cc1cccnc1)N1CCCC(c2cc(C(F)(F)F)[nH]n2)C1 (stereo unspecified),-6.416
11,CN(CCN1CCCC1)c1nccc(N2CCN[C@H]3CS(=O)(=O)C[C@H]32)n1,-5.82
12,CCNC(=O)N1CCC2(CC1)CCn1c(-c3ccccc3)cnc12,-10.02
13,Fc1ccc(OCc2noc(CN3CCc4cncnc4C3)n2)cc1,-13.93
14,NC(=O)c1ccc(-c2nc3c(c(=O)[nH]2)CCNC3)cc1,-6.229
15,O=C(c1cnc(-c2noc3cc(N4CCCC4)ccc23)s1)N1CCCC1,0.8579
16,CN(Cc1ccc([S+](C)[O-])cc1)c1ccc(C(F)(F)F)cn1 (stereo unspecified),-27.71
17,CCOc1ccc(N2CCCN=C2NC(=O)c2cccc(Cl)c2)cc1,-0.7192
18,Cc1cc(NC(=O)NCC2CCOC2)no1 (stereo unspecified),-3.66
19,Cc1nn(C)c(Cl)c1C(=O)NCc1cccnc1N1CCOCC1,97.98
20,Cc1ccc(CN2CCc3nnc(COCCN(C)C)n3CC2)o1.O=C(O)C(F)(F)F.O=C(O)C(F)(F)F,95.05
21,CCN1CCN(C(=O)C(C)N2CCN(Cc3nccn3C)CC2)CC1 (stereo unspecified),0.1033
22,O=c1c2ccccc2ncn1Cc1cc(C2CC2)[nH]n1,98.49
23,Cc1cnn(CC2CCCCN2C(=O)Cc2c(C)noc2Cl)c1 (stereo unspecified),116.9
24,CC(C)c1nc(-c2cc(C(=O)N3CCN(C)CC3)c3ccccn23)cs1.O=C(O)C(F)(F)F,-39.55

row,Compound,Percent Effect [%]
1,O=C(O)C(F)(F)F.c1cc(C2CC2)n2cnc(C3CN(Cc4nccs4)CCO3)c2c1 (stereo unspecified),7.631
2,CC(C)c1cc(NCc2csc(C(C)C)n2)nc(N)n1,-18.23
3,Cc1cnn(C2CCCN(C(=O)c3ccc(-n4ccnc4)cc3)C2)c1 (stereo unspecified),97.92
4,CCOC(=O)c1ccc(CNC(=O)c2ccncc2Cl)o1,1.896
5,Cn1cc(C(=O)Nc2ccc(CN3CCOCC3)cn2)cn1,-16.87
6,COC(=O)NCC(=O)N1CCCn2nc(CN3CC[C@H](F)C3)cc2C1,-5.697
7,COc1cccc(OCC2CCCN(C(=O)c3ncoc3C3CC3)C2)c1 (stereo unspecified),-37.79
8,COc1c(CNCc2ccc(S(C)(=O)=O)cc2)c(C)nn1C,139.8
9,O=C(NCCOc1ccc2c(c1)OCO2)C1CC(=O)N(CC2CC2)C1 (stereo unspecified),4.084
10,CCC(Oc1ccc(N(C)S(C)(=O)=O)cc1)C(N)=O (stereo unspecified),16.67
11,Cc1ccc(C)c(OCCNC(=O)[C@@H]2CCCCN2)c1,-1.478
12,O=C(NC1CCCC1)C1CCN(c2cc(-n3ccnc3)ncn2)CC1,-4.5
13,CC(C)c1nsc(NC2CCOC3(CCCC3)C2)n1 (stereo unspecified),-5.666
14,COc1ccccc1NC(=O)NCC(O)c1ccc(F)cc1F (stereo unspecified),114.6
15,CCCc1cc(C(=O)NCCCC(=O)N2Cc3ccccc3C2)[nH]n1,-1.2
16,CC(C)C(O)C(C)(C)CNC(=O)NCc1ccc(-n2cncn2)cc1 (stereo unspecified),-5.14
17,O=C(O)C(F)(F)F.c1csc(CN2CCCn3cnc(COCC4CC4)c3C2)c1,-4.67
18,Cc1ccccc1Cc1nc(CSc2nnc(N)n2C)no1,3.092
19,COc1ccnc(N2CCC(=O)N(CC3CC3)C(C(C)C)C2)n1 (stereo unspecified),-66.14
20,Cc1noc(C(C)N2CCN(c3ncnc4sccc34)CC2)n1 (stereo unspecified),-36.26
21,CCN(Cc1cccc(C(=O)Nc2c(C)cnn2C)c1)[C@H]1COC[C@@H]1O,2.472
22,CS(=O)(=O)N1CCC2(CC1)CC(OCC1CCOCC1)CO2 (stereo unspecified),-4.18
23,Cc1cc(C)n(CC(=O)N2C[C@@H]3CC[C@H](C2)N(CC2CCC2)C3)c(=O)n1,9.507
24,CC(C)N(C)S(=O)(=O)c1ccc2c(c1)CCN(C(=O)c1ccccn1)C2,85.52

row,Compound,Percent Effect [%]
1,Cc1cc(C(=O)NCc2cccnc2OC(C)C)no1,-0.04653
2,CC(C)C(=O)NCCC(=O)N1CCN(c2ccccn2)CC1,125.4
3,Cn1c(C(=O)NS(C)(=O)=O)ccc1-c1ccccc1,-9.851
4,Cc1ccc(N2CC[C@H]3OCC[C@@]3(C(=O)NCC3CC3)C2)nn1,112.3
5,C/C=C(\C)CN1C[C@H](NC(=O)CCOC)[C@@H](c2ccc(C)o2)C1,82.28
6,CSc1ccc(NC(=O)Cc2cccc(O)c2)nc1,-26.55
7,CC(Cn1cccn1)NC(=O)NCc1ccoc1 (stereo unspecified),138.9
8,CC(=O)N1CCC(C(=O)NC(C)c2cccc(OC(F)F)c2)CC1 (stereo unspecified),11.71
9,CC(C)N1CCC(Cc2cncc(-c3cc(F)ccc3C(=O)O)n2)CC1,98.45
10,CN(Cc1cccs1)C(=O)c1ccc(=O)n(C)c1,1.128
11,CCC(NC(=O)c1nn(C)cc1C(=O)O)c1ccc(C)cc1C (stereo unspecified),113.8
12,Cc1nn(C)c2c(NCc3cccnc3)nc(C3CC3)nc12,-0.9652
13,CN(C)CC1CN(Cc2ccc3c(c2)OCO3)Cc2nccn2C1.O=C(O)C(F)(F)F.O=C(O)C(F)(F)F (stereo unspecified),4.386
14,CCCC(=O)NCCc1cc(N2CCN(C(C)=O)CC2)nc(C2CC2)n1,96.87
15,COc1cc(CN(C)C(=O)NCCC2CCCO2)ccc1SC (stereo unspecified),-4.598
16,CNC(=O)CS(=O)(=O)Cc1coc(-c2ccc(F)cc2)n1,-9.885
17,CO[C@H]1COC[C@@H]1NC(=O)C1(Oc2ccc(Cl)cc2)CCNCC1,6.112
18,CC(=O)N1CCN2C[C@H](CO)[C@@H](c3ccccc3)[C@H]2C1,95.75
19,O=C(c1ccsc1)N1C[C@H]2CN(Cc3cccc(F)c3)C(=O)[C@H]2C1,-13.46
20,CCN1CCC2(C1)CN(S(=O)(=O)c1cn(C)cn1)C2.O=C(O)C(F)(F)F.O=C(O)C(F)(F)F,110.7
21,CCc1ccc(NC(=O)c2cnc(N3CCN(C)CC3)nc2C)cc1,0.5656
22,O=C(c1ccc(F)cc1Cl)N1CCn2c(nnc2C(F)(F)F)C1,-1.794
23,CCN(CC(=O)N(C)C)C(=O)c1ccc(-c2nc(C)cs2)cc1,133.8
24,CC(C)Nc1cccc(C(=O)NCC(O)c2ccc(F)cc2F)c1 (stereo unspecified),1.201

# Source: ChEMBL document CHEMBL3988442, “University of Dundee, Small-Polar-MMV Screening Library” (2021)
